Screens (PubChem BioAssay)
MBNL1 CUG block: MBNL1-poly(CUG) RNA binding inhibition | TR-FRET MBNL1-His/biotin-(CUG)12 binding, 665/545 ratio | Q9NR56 | Potency, µM (highest dose often 57.5 µM), most hits filed as inhibitors | 280,000 compounds, 0.036% hits; active = well fitted inhibition curve with a large enough effect in the signal ratio, with a control signal flat, not every such curve was filed as active; inconclusive = small, poorly fitted or top-dose-only effect, or effect the other way, or a change in a side signal; inactive = no such curve, though single readings can be large or run the other way; the % refers to the signal ratio
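Compounds (final 92 nM to 58 uM) are added to His-tagged MBNL1 and biotin-(CUG)12, then terbium anti-His antibody and streptavidin-XL665 (5 nM final). After 60 min at room temperature, the 665/545 nm ratio is read.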
CBFb RUNX1 block: inhibitors of human CBF-beta and RUNX1 interaction; Q01196+Q13951; AlphaScreen CBFb-His/RUNX1-biotin binding, biochemical; Potency, µM (doses to about 59.8 µM), actives largely listed as inhibitors; 230,000 tested, under 10 active; AID 1477; active = well fitted curve in the direction sought with a large enough effect; inconclusive = small, poorly fitted or top-dose-only effect, or effect the other way, or another doubt; inactive = no such curve, though single readings can be large or run the other way
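CBF-beta (His) and RUNX1 (biotin), 30 nM each; 20 min preassociation; + compound, 15 min; + beads 50 ng each (Ni, streptavidin), 90 min; RT; AlphaScreen read.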
ClpP mod: qHTS Assay for Activators of ClpP | ATP-dependent Clp protease proteolytic subunit (Bacillus subtilis (strain 168)), P80244 | purified B. subtilis ClpP, FRET peptide cleavage, 20 min | Potency, µM (titrated, usually from 57.5 µM) | 340,000 compounds, 1.9% hits; active = well fitted falling curve with a large enough effect; inconclusive = small, poorly fitted or top-dose-only effect; inactive = no such curve, though single readings can be large or run the other way; note: the source files actives as falling curves though it sought activators and does not explain the sign; nearly all actives have a fitted effect of over 65% in size
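FRET quenching reversal measured ClpP activation: 10 microg/mL B. subtilis ClpP at pH 8 with the FRET-FV decapeptide, read at 430 nm after 320 nm excitation. The 20-min minus 0-min signal was scaled between DMSO/no-enzyme wells and ADEP (5.8 microM final).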
Rango release inh: inhibition of RanGTP-driven Rango-importin beta dissociation; AID 540253; O95149+P62826; Potency, µM (doses to about 46.1 µM); 340,000 compounds, 0.071% hits; Biochemical FRET Rango-importin beta, RanGTP-induced dissociation; note: nearly all actives have a fitted effect of over 45% in size
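Compounds sat 5 min at room temperature with 0.1 uM Rango biosensor plus 0.25 uM importin beta, then FRET pre-read. RanGTP-RCC1 (0.6 uM Ran, 2mM GTP, 0.2 uM RCC1) added for 45 min, and the CFP/YFP post-read measured blocked complex dissociation.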
Rango complex inh: inhibitors of Rango-importin beta complex formation; Q14974; Rango CFP/YFP FRET sensor + importin beta, 45 min; Potency, µM (top dose mostly 92.2 µM); 340,000 compounds, 0.031% hits; note: nearly all actives have a fitted effect of over 15% in size
Target sequence (Q14974 whole entry, looked up): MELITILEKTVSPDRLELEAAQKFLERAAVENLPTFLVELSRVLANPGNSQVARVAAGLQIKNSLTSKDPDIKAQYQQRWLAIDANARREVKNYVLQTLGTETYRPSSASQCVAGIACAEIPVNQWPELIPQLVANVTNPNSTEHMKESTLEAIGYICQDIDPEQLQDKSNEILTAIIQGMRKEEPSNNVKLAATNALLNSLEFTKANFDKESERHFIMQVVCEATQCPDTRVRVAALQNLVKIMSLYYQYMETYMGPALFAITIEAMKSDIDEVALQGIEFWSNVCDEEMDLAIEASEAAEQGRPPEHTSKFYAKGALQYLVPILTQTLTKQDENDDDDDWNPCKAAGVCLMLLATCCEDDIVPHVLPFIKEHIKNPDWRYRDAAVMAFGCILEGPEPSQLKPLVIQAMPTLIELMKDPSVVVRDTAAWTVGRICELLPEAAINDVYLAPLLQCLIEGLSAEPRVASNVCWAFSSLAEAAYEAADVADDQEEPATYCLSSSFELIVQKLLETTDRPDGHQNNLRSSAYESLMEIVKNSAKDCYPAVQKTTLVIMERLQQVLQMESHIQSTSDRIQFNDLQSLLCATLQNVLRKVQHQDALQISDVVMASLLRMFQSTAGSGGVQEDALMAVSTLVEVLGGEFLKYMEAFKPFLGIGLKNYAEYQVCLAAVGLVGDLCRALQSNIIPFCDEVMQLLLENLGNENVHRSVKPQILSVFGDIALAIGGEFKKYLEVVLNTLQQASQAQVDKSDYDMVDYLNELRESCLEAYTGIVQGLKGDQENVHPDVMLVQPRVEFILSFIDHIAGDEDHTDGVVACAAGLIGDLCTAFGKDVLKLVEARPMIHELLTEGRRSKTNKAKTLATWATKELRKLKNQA
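FRET biosensor Rango (snurportin 1 IBB between N-terminal EYFP and C-terminal Cerulean), 50 nM in PBS/1 mM DTT/0.02% Tween-20/0.1% BSA, preincubated 5 min RT with compound; 0.125 microM importin beta added, 45 min RT, CFP/YFP FRET ratio read.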
Of the large screens only hits and unclear results are named; the others gave an inactive call. The full list was thinned out, with hits kept by preference. Unless noted, calls come from the whole dose curve.

COc1ccc(-c2nc(-c3ccccc3)c(-c3ccc(O)cc3)[nH]2)cc1	ClpP mod 5µM (no result: MBNL1 CUG block, CBFb RUNX1 block, Rango release inh, Rango complex inh)
COc1ccc(-c2nc(CSCC(=O)NC3CCCc4ccccc43)c(C)o2)cc1OC (stereo unspecified)	ClpP mod 28µM
CCc1nc2sc(C#N)c(N)c2c2c1CCCC2	ClpP mod 28µM (no result: MBNL1 CUG block, CBFb RUNX1 block)
O=C(NCc1ccccc1Cl)c1ccc2oc(=O)n(Cc3ccccc3)c2c1	none (no result: MBNL1 CUG block, CBFb RUNX1 block, Rango release inh, Rango complex inh)
N#C/C(=C/c1cn(-c2ccccc2)nc1-c1cccc(OCc2ccccc2)c1)C(=O)NCCCn1ccnc1	CBFb RUNX1 block inconclusive, ClpP mod inconclusive, Rango complex inh inconclusive
Cc1nc(N2CCCC2)c2c(C(=O)N3CCN(c4ccc(F)cc4)CC3)c(C)oc2n1	none (no result: MBNL1 CUG block, CBFb RUNX1 block, Rango release inh, Rango complex inh)
CC(NC(=O)Cn1c(-c2cccs2)cc2cc(F)ccc21)c1ccccc1 (stereo unspecified)	ClpP mod 28µM (no result: MBNL1 CUG block, CBFb RUNX1 block, Rango release inh, Rango complex inh)
CCN(CC)C(=O)CSc1nc2ncc(Br)cc2[nH]1	none
CCCCN(C)CCNC(=O)C1CCN(c2nc3ccc(CC)cc3s2)CC1	none (no result: MBNL1 CUG block, CBFb RUNX1 block, Rango release inh, Rango complex inh)
COc1cccc(-c2ccc(C#N)c(OC(=O)c3c(Cl)cccc3Cl)n2)c1	CBFb RUNX1 block inconclusive, ClpP mod 16µM
CCOC(=O)C1CCN(C(=O)CSCc2nc(-c3ccc(OCC)cc3)oc2C)CC1	ClpP mod 28µM
CCOC(=O)CNC(=O)CSc1nc2ncc(Br)cc2[nH]1	ClpP mod 16µM
O=C(Nc1cc(-c2nc3cc(Cl)ccc3o2)ccc1Cl)c1cc2ccccc2o1	none (no result: MBNL1 CUG block, CBFb RUNX1 block, Rango release inh, Rango complex inh)
COC(=O)CSc1nc2c(c(-c3ccco3)c1C#N)CCCC2	none
COC(=O)c1cn(NC(=O)/C=C/c2cc(OC)ccc2OC)c(=O)c2ccccc12	ClpP mod 28.2µM, Rango release inh inconclusive, Rango complex inh inconclusive
COC(=O)C1CCCCN1C(=O)c1ccc2oc(Cc3ccccc3)nc2c1 (stereo unspecified)	ClpP mod 28µM (no result: CBFb RUNX1 block)
O=C(NCc1cccnc1)c1nn(-c2ccc(F)cc2)nc1CO	ClpP mod 25.1µM (no result: MBNL1 CUG block, CBFb RUNX1 block, Rango release inh, Rango complex inh)
Cc1ccc(/C=C/c2nnc(-c3cccs3)o2)cc1	ClpP mod 8.9µM
COC(=O)Nc1ccc(=O)n(Cc2c(Cl)cccc2Cl)c1	ClpP mod 28.2µM
COc1ccccc1NS(=O)(=O)c1cc(NC(=O)c2ccc(NC(C)=O)cc2)ccc1N1CCOCC1	none (no result: MBNL1 CUG block, CBFb RUNX1 block)
COc1cc(C(=O)Nc2ccc(-c3nc4cc(C)ccc4o3)c(O)c2)cc(OC)c1OC	ClpP mod 28µM
C=C1C=C(C)n2ncc(C(=O)Nc3ccccc3C(=O)OC)c2N1	none (no result: MBNL1 CUG block, CBFb RUNX1 block, Rango release inh, Rango complex inh)
CN(c1ccccc1C(=O)Nc1ccc2c(c1)n(C)c(=O)n2C)S(C)(=O)=O	none (no result: CBFb RUNX1 block)
CCOc1ccc(N(Cc2cc3cc(OC)ccc3[nH]c2=O)S(C)(=O)=O)cc1	MBNL1 CUG block inconclusive, ClpP mod 28µM
O=Cc1c(Cl)nc2ccccn12	none (no result: ClpP mod)
COc1cccc(OC(C)c2ccnc3nc(/N=C/N(C)C)nn23)c1 (stereo unspecified)	ClpP mod 32µM
CCc1nc2sc(C(C)=O)c(N)c2c2c1CCCC2	MBNL1 CUG block inconclusive, CBFb RUNX1 block inconclusive, Rango release inh inconclusive, Rango complex inh inconclusive
CC(C)c1ccc(S(=O)(=O)c2n[nH]n3c2nc(=O)c2ccccc23)cc1	ClpP mod 25µM
CCOc1ccccc1C(=O)N(C)Cc1cc2cc(OC)ccc2[nH]c1=O	ClpP mod 32µM, Rango complex inh inconclusive
CC[N+](C)(C)c1ccc(/C=C/c2ccncc2)cc1	none (no result: MBNL1 CUG block, CBFb RUNX1 block, Rango release inh, Rango complex inh)
O=C(CN1CCCN(S(=O)(=O)c2ccc(Br)cc2)CC1)Nc1cccc(C(F)(F)F)c1	none (no result: MBNL1 CUG block, CBFb RUNX1 block, Rango release inh, Rango complex inh)
O=C(CSc1nc2ccccc2nc1Cc1ccccc1F)Nc1cccc(C(F)(F)F)c1	none (no result: MBNL1 CUG block, CBFb RUNX1 block, Rango release inh, Rango complex inh)
CCc1ccc(NC(=O)C(=O)NCC2CCCO2)cc1 (stereo unspecified)	CBFb RUNX1 block inconclusive
Cc1ccc(-n2c(SCC(=O)NCc3ccccc3)nc3n[nH]c(C)c3c2=N)cc1Cl	none (no result: MBNL1 CUG block, CBFb RUNX1 block, Rango release inh, Rango complex inh)
CCOc1cccc(-c2nn(-c3ccccc3)cc2/C=C(/C#N)C(=O)NCCCn2ccnc2)c1	CBFb RUNX1 block inconclusive, ClpP mod 25µM (no result: MBNL1 CUG block)
Cc1nnc(SCC(=O)Nc2nccs2)s1	none
